Assay outcomes (PubChem BioAssay)
BoNT-F LC inh – BoNT F light chain protease inhibition; inhibition, % at 10 µM; AID 588497; 360,000 compounds, 0.22% hits; Multiplex microsphere protease cleavage assay, flow cytometry; in the data active means inhibition above about 35%, passing the limit was not always enough; inconclusive means no clear call, values can overlap the other calls; further: plate controls were buffer without enzyme for full effect and enzyme alone for no effect
BoNT-A LC inh2 – BoNT A light chain protease inhibition; multiplex microsphere protease substrate cleavage, flow cytometry; inhibition, % at 10 µM; 360,000 compounds, 0.17% hits; in the data active means inhibition above about 30%; inconclusive means no clear call, values can overlap the other calls; further: plate controls were buffer without enzyme for full effect and enzyme alone for no effect
3CLpro inhibitor – SARS-CoV 3CLpro protease inhibition | recombinant SARS-CoV 3CLpro, quenched FRET peptide cleavage | inhibition, % at 6 µM | 290,000 compounds, 0.14% hits | AID 1706; in the data active means inhibition above about 12%
CCHF vOTU inh-1 – CCHFV vOTU protease inhibition; Pep-AMC fluorescence; inhibition, % at 11.5 µM; 370,000 compounds, 0.55% hits; further: 0% = vehicle wells with enzyme and 100% = no enzyme wells
Bead autofluor – flagged as autofluorescent in microsphere protease counterscreen. compound autofluorescence counterscreen, microsphere flow cytometry; hits give high values. 360,000 compounds, 3.1% hits. fluorescence intensity (concentration not given with the values); in the data active means fluorescence intensity above about 16000; inconclusive means no clear call, values can overlap the other calls
Anthrax LF inh2 – inhibitors of Bacillus anthracis lethal factor protease. inhibition, % at 10 µM. P15917. multiplex microsphere protease cleavage assay, LF. AID 588501. 360,000 compounds, 0.12% hits; in the data active means inhibition above about 30%; inconclusive means no clear call, values can overlap the other calls; further: plate controls were buffer without enzyme for full effect and enzyme alone for no effect
Target sequence (P15917 whole entry, looked up): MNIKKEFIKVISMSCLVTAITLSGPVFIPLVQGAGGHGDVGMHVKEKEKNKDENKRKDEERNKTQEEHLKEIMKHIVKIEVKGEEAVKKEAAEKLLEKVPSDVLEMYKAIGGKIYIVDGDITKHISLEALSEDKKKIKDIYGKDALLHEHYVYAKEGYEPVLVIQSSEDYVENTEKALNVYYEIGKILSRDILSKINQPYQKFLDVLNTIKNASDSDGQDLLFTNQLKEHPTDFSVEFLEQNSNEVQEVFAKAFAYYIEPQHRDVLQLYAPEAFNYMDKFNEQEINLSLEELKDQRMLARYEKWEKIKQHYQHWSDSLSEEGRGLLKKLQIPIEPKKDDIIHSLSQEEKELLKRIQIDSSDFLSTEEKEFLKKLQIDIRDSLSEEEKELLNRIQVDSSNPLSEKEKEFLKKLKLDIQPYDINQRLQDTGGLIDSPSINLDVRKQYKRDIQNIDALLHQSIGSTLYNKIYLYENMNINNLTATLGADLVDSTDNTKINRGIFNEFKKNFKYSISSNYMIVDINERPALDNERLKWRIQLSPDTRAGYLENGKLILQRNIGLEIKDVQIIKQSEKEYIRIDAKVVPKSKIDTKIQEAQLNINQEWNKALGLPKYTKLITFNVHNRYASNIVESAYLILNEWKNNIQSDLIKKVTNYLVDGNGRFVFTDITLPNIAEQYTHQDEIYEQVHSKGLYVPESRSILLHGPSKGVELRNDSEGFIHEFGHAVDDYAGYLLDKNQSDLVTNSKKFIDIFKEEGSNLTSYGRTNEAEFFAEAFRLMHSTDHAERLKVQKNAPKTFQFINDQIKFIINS
CCHF vOTU inh-2 – confirmation of CCHF virus vOTU protease inhibitors; shares compounds with CCHF vOTU inh-1; Recombinant CCHFV vOTU, Pep-AMC fluorescence; inhibition, % at 11.5 µM; 1,900 compounds, 17% hits
Starred values were filed as active, the others as inactive. Sampled rows, rich in hits. Any-hit rate of the full collection: about 3.9%. Unless noted, no stated cut-off is given here; in the data, active means inhibition above about 30%; inactive means the rest.

For O=c1oc2ccccc2nc1/C=C(\O)c1ccccc1 the results were BoNT-F LC inh -10.5, BoNT-A LC inh2 -1.3, 3CLpro inhibitor -1.5, CCHF vOTU inh-1 8.2, Bead autofluor 5679 and Anthrax LF inh2 -11.3.
O=C(CCn1c(=S)oc2ccccc21)NC1CCCCCCC1 was read as BoNT-F LC inh 4.9, BoNT-A LC inh2 -1.0, 3CLpro inhibitor 0.9, CCHF vOTU inh-1 32.1*, Bead autofluor 4336, Anthrax LF inh2 -3.3 and CCHF vOTU inh-2 -13.4.
For CC(CCc1ccccc1)NC(=O)c1ccc(NC(=O)c2cccc(Br)c2)cc1 (stereo not drawn) the results were BoNT-F LC inh -5.3, BoNT-A LC inh2 0.1, 3CLpro inhibitor -1.3, CCHF vOTU inh-1 11.1, Bead autofluor 2526 and Anthrax LF inh2 -5.4.
For CCC(NC(=O)c1ccc2c(ccn2Cc2cccc(-c3ccc(C(=O)O)cc3)c2)c1)c1ccccc1 (stereo not drawn) the results were CCHF vOTU inh-1 32.0* and CCHF vOTU inh-2 -2.5.
`CCO[C@H]1OC(C(=O)Nc2ccccc2)=C[C@@H](c2ccc(C(F)(F)F)cc2)[C@@H]1CCCO` gave BoNT-F LC inh 1.9, BoNT-A LC inh2 -0.6, 3CLpro inhibitor 4.0, CCHF vOTU inh-1 32.4*, Bead autofluor 3993, Anthrax LF inh2 5.2 and CCHF vOTU inh-2 6.7.
Screening Cc1cnc(C2OCCO2)c2cccc(N)c12 returned BoNT-F LC inh 1.5, BoNT-A LC inh2 -0.1, CCHF vOTU inh-1 38.0*, Bead autofluor 3808, Anthrax LF inh2 1.4 and CCHF vOTU inh-2 64.8*.
COc1ccc(NC(=O)c2ccc(OCC3CCCO3)cc2)cc1OC (stereo not drawn) was read as BoNT-F LC inh -13.4, BoNT-A LC inh2 -0.7, CCHF vOTU inh-1 37.6*, Bead autofluor 3403, Anthrax LF inh2 2.3 and CCHF vOTU inh-2 -13.6.
Screening Cc1ccc2c(c1)C(CS(=O)(=O)NC1CCCC1)NC2 (stereo not drawn) returned CCHF vOTU inh-1 8.1.
Cc1cccc(-n2c(SCC(=O)NCc3ccco3)nnc2-c2ccco2)c1 was read as BoNT-F LC inh -2.3, BoNT-A LC inh2 -0.2, 3CLpro inhibitor 5.0, CCHF vOTU inh-1 -14.1, Bead autofluor 7333 and Anthrax LF inh2 -1.1.
For CCOC(=O)C1CCCCN1C(=O)CCc1c(C)nc2cc(-c3ccccc3)nn2c1C (stereo not drawn) the results were BoNT-F LC inh 5.1, BoNT-A LC inh2 0.5, 3CLpro inhibitor -2.1, CCHF vOTU inh-1 -7.8, Bead autofluor 4701 and Anthrax LF inh2 -0.1.
For Cc1cc(NC(=O)CSc2nnc(-c3ccccc3F)n2C)no1 the results were BoNT-F LC inh -3.7, BoNT-A LC inh2 -0.6, CCHF vOTU inh-1 1.5, Bead autofluor 2983 and Anthrax LF inh2 -7.0.
For O=c1oc2ccccc2c(N2CCCC2)c1[N+](=O)[O-] the results were BoNT-F LC inh -4.4, BoNT-A LC inh2 -1.1, 3CLpro inhibitor 1.7, CCHF vOTU inh-1 31.5*, Bead autofluor 4114, Anthrax LF inh2 -9.6 and CCHF vOTU inh-2 -15.0.
Screening Cc1noc(C)c1S(=O)(=O)N1CCC(C(=O)NC2CCCc3ccccc32)CC1 (stereo not drawn) returned BoNT-F LC inh -4.5, BoNT-A LC inh2 0.7, 3CLpro inhibitor 3.9, CCHF vOTU inh-1 -3.1, Bead autofluor 4571 and Anthrax LF inh2 -1.3.
`CCCCCCNC(=O)OC12CN(C(=O)OC(C)C)N(C(=O)OC(C)C)CC1(O)CN(S(=O)(=O)c1ccc(C)cc1)C2` (stereo not drawn) gave BoNT-F LC inh -2.5, BoNT-A LC inh2 -0.1, CCHF vOTU inh-1 37.1*, Bead autofluor 3029, Anthrax LF inh2 -4.9 and CCHF vOTU inh-2 11.0.
For Cc1cccc(-n2ncc3c(N)ncnc32)c1 the results were BoNT-F LC inh -2.3, BoNT-A LC inh2 -0.4, 3CLpro inhibitor -0.9, CCHF vOTU inh-1 30.4*, Bead autofluor 3308, Anthrax LF inh2 1.5 and CCHF vOTU inh-2 -15.9.
`C[n+]1c(-c2ccccc2)c2cc(N)ccc2c2ccc(N)cc21` gave BoNT-F LC inh -169.4, BoNT-A LC inh2 -1.7, 3CLpro inhibitor -6.6, CCHF vOTU inh-1 104.8*, Bead autofluor 2539, Anthrax LF inh2 -138.2 and CCHF vOTU inh-2 77.4*.
Screening COC(=O)[C@@]12C[C@@H](CC(=O)NCc3ccc(OC)c(OC)c3)C(=O)N(Cc3ccco3)C1=CCC(C)(C)C2 returned CCHF vOTU inh-1 36.9* and CCHF vOTU inh-2 -11.2.
COc1ccc(C=Nn2c(-c3ccccc3F)n[nH]c2=S)cc1OCc1ccccc1 was read as CCHF vOTU inh-1 19.1.
For C=CCN1C(=O)c2ccc(C(=O)OCC(=O)Nc3ccccc3OC)cc2C1=O the results were BoNT-F LC inh -12.9, BoNT-A LC inh2 -0.9, CCHF vOTU inh-1 31.6*, Bead autofluor 4524, Anthrax LF inh2 -0.4 and CCHF vOTU inh-2 -22.9.
Screening O=C(CSc1nnc(-c2ccc(S(=O)(=O)N3CCCC3)cc2)o1)N1CCCC1 returned 3CLpro inhibitor -3.5.
`N#Cc1ccc(S(=O)(=O)N2CCN(C(=O)c3cn(-c4ccccc4)nc3-c3cccnc3)CC2)cc1` gave BoNT-F LC inh -1.1, BoNT-A LC inh2 1.7, CCHF vOTU inh-1 -6.6, Bead autofluor 8436 and Anthrax LF inh2 0.9.
CCOc1ccc(NC(=O)N2CCN(S(C)(=O)=O)CC2)cc1 was read as BoNT-F LC inh -4.6, BoNT-A LC inh2 -0.8, 3CLpro inhibitor -0.3, CCHF vOTU inh-1 -7.9, Bead autofluor 3272 and Anthrax LF inh2 -9.4.
`CC(C)NC(=O)N(C)C[C@H]1OCCCC[C@@H](C)Oc2ccc(NC(=O)C3CCCCC3)cc2C(=O)N([C@H](C)CO)C[C@@H]1C` gave BoNT-F LC inh -3.5, BoNT-A LC inh2 -0.4, CCHF vOTU inh-1 -3.7, Bead autofluor 2927 and Anthrax LF inh2 -2.7.
Cc1ccc(CNC(=O)COC(=O)COc2ccc(C#N)cc2)cc1 was read as BoNT-F LC inh 0.4, BoNT-A LC inh2 1.5, CCHF vOTU inh-1 1.7, Bead autofluor 8559 and Anthrax LF inh2 4.7.
Screening N#CC(C#N)c1ccnc2ccccc12 returned BoNT-F LC inh -3.5, BoNT-A LC inh2 -0.4, CCHF vOTU inh-1 10.0, Bead autofluor 3824 and Anthrax LF inh2 -5.7.
`CC1(C(=O)NS(=O)(=O)c2cccc(F)c2)CCN1C(=O)C1CCCCC1` (stereo not drawn) gave BoNT-F LC inh -3.5, BoNT-A LC inh2 0.1, CCHF vOTU inh-1 34.1*, Bead autofluor 3377, Anthrax LF inh2 -3.0 and CCHF vOTU inh-2 -16.5.
For Nn1cnnc1N/N=C/c1cc(Br)cc(Br)c1O the results were BoNT-F LC inh 3.7, BoNT-A LC inh2 -0.9, 3CLpro inhibitor -3.3, CCHF vOTU inh-1 104.3*, Bead autofluor 2367, Anthrax LF inh2 1.0 and CCHF vOTU inh-2 -13.4.
